{
  "source": "PubChem BioAssay AID1079",
  "about": "(Emory University Molecular Libraries Screening Center, 2008)",
  "molecular_target": "Estrogen receptor (Homo sapiens) (UniProt P03372)",
  "sequence (P03372 whole entry, looked up)": "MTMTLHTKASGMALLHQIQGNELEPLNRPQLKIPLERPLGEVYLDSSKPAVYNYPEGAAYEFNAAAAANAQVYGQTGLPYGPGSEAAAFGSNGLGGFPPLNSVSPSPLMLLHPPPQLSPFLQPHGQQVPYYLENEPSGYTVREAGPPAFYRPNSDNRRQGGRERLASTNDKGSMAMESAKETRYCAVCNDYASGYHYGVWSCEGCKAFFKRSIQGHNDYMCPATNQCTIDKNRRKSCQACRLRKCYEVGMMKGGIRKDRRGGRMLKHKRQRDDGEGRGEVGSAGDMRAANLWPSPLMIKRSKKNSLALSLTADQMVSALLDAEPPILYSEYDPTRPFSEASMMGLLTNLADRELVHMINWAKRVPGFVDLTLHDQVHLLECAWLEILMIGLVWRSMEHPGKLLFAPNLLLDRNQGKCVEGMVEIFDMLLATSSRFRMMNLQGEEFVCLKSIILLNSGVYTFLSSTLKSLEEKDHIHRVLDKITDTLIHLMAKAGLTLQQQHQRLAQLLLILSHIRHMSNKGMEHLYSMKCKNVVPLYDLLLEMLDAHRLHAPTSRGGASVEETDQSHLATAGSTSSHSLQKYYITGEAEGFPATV",
  "experiment": "ERα–SRC-3 coactivator interaction inhibitors, confirmation, orthogonal assay, biochemical, ELISA, streptavidin-HRP readout (AID 1079)",
  "note": "Results with a measured potency or affinity are listed apart. Calls of active or inactive are those of the source.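 Rule for the calls: active = fitted half-effect concentration IC50 at or below a set limit, with percent of control there 60 or less; inactive = the rest.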",
  "data": [
    {"compound": "N#Cc1ccc(N2CCN(C(=O)CCCCCn3c(=S)[nH]c4ccccc4c3=O)CC2)cc1", "values": [
      {"measurement": "outcome", "result": "inactive"}
    ]},
    {"compound": "O=C(CCCCCCCn1c(=S)[nH]c2ccccc2c1=O)N1CCN(c2cccc(Cl)c2)CC1", "values": [
      {"measurement": "outcome", "result": "inactive"}
    ]}
  ]
}
